Bioassay records: PubChem BioAssay, National Center for Advancing Translational Sciences (NCATS)
TRHR enhancer = allosteric enhancers of human TRH receptor | TRHR cells, fluo-8 calcium fluorescence, EC20 TRH enhancement | enhancement, % at 2 µM | hit rate 0.66% among 360,000 | AID 493056; in the data active means enhancement above about 30%
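Enhancer read-out: after compound pinning and an initial kinetic agonist-mode read, an EC20 of TRH (10 nM final) was injected and fluo-8 calcium signal (Ex 480/Em 530) followed at 1 s/cycle for 100 cycles in TRHR-expressing cells.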
GRP78 ERSR act = inducers of ER stress response in human glioma cells. U87-MG GRP78 promoter luciferase reporter, 16 h. Potency, µM, actives largely listed as activators. hit rate 0.02% among 420,000. AID 602332; active means well fitted activation curve with a large enough effect; further: series mostly up to about 76 µM; nearly all actives have a fitted effect of over 35% in size
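ERSR induction read as luciferase luminescence (Bright-Glo, 10 min at room temperature) in stably transfected human U87-MG glioma cells exposed to compounds for 16 h, using GRP78 as sensor.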
D1 agonist = human D1 receptor agonism; P21728; HEK293 T-REx D1 cells, calcium flux, agonist mode; activation, % at 2 µM; hit rate 1% among 360,000; AID 504660
Target sequence (P21728 whole entry, looked up): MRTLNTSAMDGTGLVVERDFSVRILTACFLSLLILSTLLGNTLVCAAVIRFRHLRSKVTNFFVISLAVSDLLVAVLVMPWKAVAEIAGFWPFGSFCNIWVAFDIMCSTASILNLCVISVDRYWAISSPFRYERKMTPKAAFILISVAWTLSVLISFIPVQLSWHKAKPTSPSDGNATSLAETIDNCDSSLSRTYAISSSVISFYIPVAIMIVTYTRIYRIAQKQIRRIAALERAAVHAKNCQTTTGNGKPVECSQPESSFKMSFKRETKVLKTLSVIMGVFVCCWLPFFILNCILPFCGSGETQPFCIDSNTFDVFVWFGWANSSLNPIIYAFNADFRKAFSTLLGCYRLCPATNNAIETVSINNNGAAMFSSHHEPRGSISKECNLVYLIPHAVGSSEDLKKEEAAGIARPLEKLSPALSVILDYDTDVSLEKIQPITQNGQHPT
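Tetracycline-induced HEK293 TREx D1 cells, force-coupled to calcium signalling, were dye-loaded with a no-wash calcium kit. Compound was pin-added after a 10 s baseline. Fluorescence was read kinetically at 1 cycle/s for 180 s, with calcium rises flagged as agonism.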
D1 potentiator = potentiators of human D1 dopamine receptor | P21728 | AID 504651 | potentiation, % at 10 µM | hit rate 0.036% among 360,000 | HEK293 TREx D1 cells, calcium flux, dopamine EC20 potentiation; in the data active means potentiation above about 30%
TRHR ag = TRH receptor (human) agonism | AID 493084 | TRHR cells, calcium flux fluo-8, FDSS agonist mode | activation, % at 2 µM | P34981 | hit rate 0.18% among 360,000
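TRHR-expressing cells loaded with fluo-8 calcium dye; 23 nL library compound pin-transferred, kinetic FDSS fluorescence (Ex 480/Em 530) recorded about 180 s for agonist-induced calcium release, before a 10 nM TRH EC20 addition for potentiator mode.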
D1 antag = blocks dopamine activation of the human D1 receptor. HEK293 TREx D1 cells, calcium flux, dopamine EC80; hits give low values. activity change, negative = inhibition, % at 10 µM. hit rate 3.2% among 360,000. AID 504652; in the data active means activity change below about -30%
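Kinetic fluorescence of a calcium dye serves as the read-out. D1-expressing Hek293 Trex cells, induced overnight at 30 C, are exposed to compound for 180 s before an EC80 dopamine addition, then read 180 s further.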
Large screens that a line does not name were inactive. Hits are enriched below; roughly 4% of the tested compounds scored in any of these assays. Unless noted, no stated cut-off is given here; in the data, active means activation above about 30%; inactive means the rest.

C=CCC(NCc1ccccc1)c1ccco1 (configuration not stated)	D1 antag -57
CC(=O)Nc1ccc(NC(=O)C2CC(=O)N(c3ccccc3Cl)C2)cc1 (configuration not stated)	D1 antag -31
Fc1cccc(CSc2ncnc3c2oc2ccccc23)c1	D1 antag -93
CCN(CC)C(=O)c1ccc(C(=O)c2c(C)cc(C)cc2C)cc1	none
CCOc1ccc(Nc2nc(N)c([N+](=O)[O-])c(N3CCN(CC)CC3)n2)cc1	none
O=C(Nc1ccc(Nc2ccccc2)cc1)c1ccc(Cl)cc1Cl	none (no result: TRHR enhancer, D1 agonist, D1 potentiator, TRHR ag, D1 antag)
CC1(C)OC(=O)C(=CNNc2c(Cl)cc(Cl)cc2Cl)C(=O)O1	TRHR enhancer 31.3
CCOC(=O)Cc1csc(NC(=O)Cc2ccc(Br)cc2)n1	D1 antag -37
O=C1N/C(=C\c2ccc(O)cc2)C(=O)c2ccccc21	D1 agonist 32
O=C1COc2ccc(C(=O)COC(=O)Cc3ccccc3F)cc2N1	none
CN(C(=O)c1oc(=O)c2ccccc2c1-c1ccccc1)c1cccc(Cl)c1	none
CCCCOC(=O)c1cc(Cl)c(O)c(OC)c1	TRHR enhancer 39.8
Cc1nn(Cc2ccccc2)c2sc(C(=O)N3CCN(Cc4ccc5c(c4)OCO5)CC3)cc12	D1 antag -31
O=C(Nc1nc2c(s1)CCCC2)c1cc(-c2ccccc2)nc2ccccc12	D1 agonist 32
CCN(CC)Cc1c(O)ccc2c(-c3ccccc3)cc(=O)oc12	D1 antag -31
CCN1CCN(CCCNC(=O)c2ccc3c(c2)NC(=O)c2ccccc2S3)CC1	none
O=C1CSC(c2cccc([N+](=O)[O-])c2)N1C1CC2CCC1C2 (configuration not stated)	none
CN(C)CCCN1C(=O)c2cccc3c(Br)ccc(c23)C1=O	none
O=C(NC1=NCCS1)c1sc2cc(Cl)cc(Cl)c2c1Cl	D1 antag -34
COC(=O)c1ccc(S(=O)(=O)N2CCCCC2)o1	TRHR enhancer 36
CC(C)(C)N(NC(=O)Nc1ccc(Cl)c(Cl)c1)C(=O)c1ccccc1	D1 agonist 33.4
CN(C)/C=N/c1nc2nccc(-c3ccccn3)n2n1	TRHR enhancer 33.6
CCc1ccc(N(CC)C(=O)Cn2nc(Cc3cccnc3)c3ccccc3c2=O)cc1	none
CCN1C(=O)c2cccc3c(N)ccc(c23)C1=O	TRHR enhancer 60, D1 agonist 231, TRHR ag 284
CCN(CC)S(=O)(=O)c1cccc(NC(=O)COC(=O)c2n[nH]c(=O)c3ccccc23)c1	D1 antag -32
COc1cc(CN2CCc3nc(N4CCN(c5ccccn5)CC4)ncc3C2)cc(OC)c1OC	D1 antag -31
CC1CCCCN1CCCNC(=O)c1cc(Sc2cccc(Cl)c2)nc2ccccc12 (configuration not stated)	D1 antag -42
CC(Sc1ccc(Cl)cc1)C(=O)Nc1ccc(S(=O)(=O)N2CCOCC2)cc1 (configuration not stated)	D1 agonist 56
CCOCCCNC(=O)c1cc(Sc2cccc(Cl)c2)nc2ccccc12	D1 antag -60
CCCCC(=O)Nc1ccc(C(=O)NCCN2CCOCC2)cc1	D1 antag -57.7
COc1ccccc1Oc1coc2c(CN3CCOCC3)c(O)ccc2c1=O	TRHR enhancer 37
Cc1ccc(/C=C/C(=O)NCCCc2ccccc2)cc1	D1 antag -40.3
O=[N+]([O-])c1ccc(N2CCNCC2)c(S(=O)(=O)N2CCOCC2)c1	none
CN(CCC#N)C(=S)Nc1ccc(F)cc1	D1 antag -30.5
CCOc1ccc(NC(=O)CN(C)C(=O)C2CC2C)cc1OCC (configuration not stated)	none
COCCn1cnnc1SCC(=O)Nc1cccc(S(=O)(=O)N(C)c2ccccc2)c1	none
Cn1cc(C(=O)N2CCc3ccccc3C2)c(=O)c2cc(S(=O)(=O)N3CCCCC3)ccc21	none (no result: GRP78 ERSR act)
COc1cc(CN2CCc3nc(N4CCN(c5ncccn5)CC4)ncc3C2)cc(OC)c1OC	none
COc1cc2c(=O)n(CCC(=O)NCC3CCCO3)c(=O)n(CC(=O)c3ccc(Cl)cc3)c2cc1OC (configuration not stated)	D1 antag -30
N#Cc1ccc(-c2csc(NC(=O)C3CC3)n2)cc1	none
CC(C)(C)n1nc(C2CC2)cc1NC(=O)Nc1ccc(Cl)cc1	D1 antag -41
N/C(CC(=O)NC1CCCCC1)=N\OCC(=O)Nc1ccc(Cl)c(Cl)c1	D1 antag -94
Cc1cc(C)cc(CSCC(=O)N/N=C/c2ccc(OCC(=O)NCc3ccco3)cc2)c1	none (no result: TRHR enhancer, D1 agonist, D1 potentiator, TRHR ag, D1 antag)
O=C(c1ccccc1-c1nc(-c2ccc(Cl)cc2)no1)N1CCCC1	D1 antag -34.9
O=C(Nc1cc(S(=O)(=O)N2CCOCC2)ccc1N1CCCC1)c1cnccn1	none
COC(=O)c1ccc(/C=C/C(=O)O)cc1	none
Cc1cc(NC(=O)COC(=O)CCCOc2ccc(Cl)cc2C)no1	D1 antag -30
Cc1noc(C)c1COc1ccccc1C(=O)NCCc1ccc(Cl)cc1	none
Cc1ccc(S(=O)(=O)c2nnn3c2nc(N2CCC(C(N)=O)CC2)c2ccccc23)cc1C	none
O=C(Cc1ccccc1)Nc1cccc(N2CCCC2)c1	D1 antag -35
N#Cc1cc2cc3c(cc2nc1SCC(=O)OC1CCCCC1)OCO3	D1 antag -32
O=C(Nc1ccccc1C(=O)OCc1cc(=O)n2ccsc2n1)c1cccc(F)c1	none
O=C(COc1ccc(Cl)cc1)Nc1ccc(N2CCN(C(=O)c3ccco3)CC2)cc1	D1 antag -31
COc1ccc(/C=N/NC(=O)CCCOc2ccc(Cl)cc2Cl)cc1	D1 antag -32
Cc1ccc(S(=O)(=O)CC(=O)N2CCN(c3nc4c(F)cccc4s3)CC2)cc1	D1 agonist 56 (no result: D1 antag)
Cc1ccc(S(=O)(=O)NCCC(=O)NCCc2ccc(S(N)(=O)=O)cc2)cc1C	none (no result: TRHR enhancer, D1 agonist, D1 potentiator, TRHR ag, D1 antag)
COc1cccc(C(=O)Nc2cccc(C(=O)OCc3cc(=O)n4c5c(sc4n3)CCCC5)c2)c1	none
CCOC(=O)N1CCN(c2ccc(S(=O)(=O)N3CCOCC3)cn2)CC1	none (no result: TRHR enhancer, D1 agonist, D1 potentiator, TRHR ag, D1 antag)
COCc1cc(C)nc(SCC(=O)N2CCC(C)CC2)c1C#N	D1 antag -56.8
C/C=C/C(=O)Nc1cccc(C2=NOC3(C2)C[C@H](C(N)=O)N(C(=O)/C=C/C)C3)c1 (some centres not stated)	D1 antag -42
